Reference: PubChem BioAssay AID1159580 (chemical genetic matrix, 2015)
“And” between values parts separate entries of the source, which are not always exact repeats. Identical values can stand only once. Out of some 5,500 compounds screened, about 2,000 (36%) were called active. Roughly 18% stayed inconclusive and do not appear here. Rule as the data show it: active = normalized growth mostly below about 0.91 (no sharp cut-off); inconclusive = no clear call, values can overlap the other calls; inactive = mostly above about 0.92. The list shows a part of the results.

Assay: chemical genetic growth profiling, strain panel (AID 1159580);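 also: tested at 20 µM; growth read once vehicle control cultures reached saturation at 30 °C; 1 = growth at the plate median or of vehicle wells; lower values mean less growth of the strain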
Details: growth OD

Measured: normalized growth

CO[C@H]1[C@H](O)[C@@H](O[C@H]2CC[C@]3(C=O)C4CC[C@]5(C)[C@@H](C6=CC(=O)OC6)CC[C@]5(O)C4CC[C@@H]3C2)O[C@@H](C)[C@@H]1O (some centres not stated)
inactive: S. cerevisiae deletion strains, locus YAL013W, strain DEP1, hits give low values 0.982 | S. cerevisiae deletion strains, locus YBR021W, strain FUR4, hits give low values 1.01 | S. cerevisiae deletion strains, locus YBR229C, strain ROT2, hits give low values 0.959 | S. cerevisiae deletion strains, locus YCL029C, strain bik1, hits give low values 0.993 | S. cerevisiae deletion strains, locus YDL035C, strain GPR1, hits give low values 0.986 | S. cerevisiae deletion strains, locus YDL074C, strain BRE1, hits give low values 1.01 | S. cerevisiae deletion strains, locus YDL101C, strain DUN1, hits give low values 0.973 | S. cerevisiae deletion strains, locus YDL134C, strain PPH21, hits give low values 0.986 | S. cerevisiae deletion strains, locus YDL185W, strain tfp1, hits give low values 0.989 | S. cerevisiae deletion strains, locus YDL192W, strain arf1, hits give low values 0.99 | S. cerevisiae deletion strains, locus YDR101C, strain arx1, hits give low values 1 | S. cerevisiae deletion strains, locus YDR150W, strain NUM1, hits give low values 0.966 | S. cerevisiae deletion strains, locus YDR162C, strain NBP2, hits give low values 0.978 | S. cerevisiae deletion strains, locus YDR318W, strain mcm21, hits give low values 1.01 | S. cerevisiae deletion strains, locus YDR388W, hits give low values 0.999 | S. cerevisiae deletion strains, locus YDR502C, strain sam2, hits give low values 0.992 | S. cerevisiae deletion strains, locus YEL061C, strain CIN8, hits give low values 0.984 | S. cerevisiae deletion strains, locus YER110C, hits give low values 0.973 | S. cerevisiae deletion strains, locus YER155C, strain BEM2, hits give low values 0.997 | S. cerevisiae deletion strains, locus YER167W, strain BCK2, hits give low values 0.995 | S. cerevisiae deletion strains, locus YGL078C, strain dbp3, hits give low values 0.986 | S. cerevisiae deletion strains, locus YGL086W, strain mad1, hits give low values 0.989 | S. cerevisiae deletion strains, locus YGL248W, strain PDE1, hits give low values 0.973 | S. cerevisiae deletion strains, locus YGR078C, strain PAC10, hits give low values 1 | S. cerevisiae deletion strains, locus YGR135W, strain pre9, hits give low values 1 | S. cerevisiae deletion strains, locus YGR229C, strain SMI1, hits give low values 0.996 | S. cerevisiae deletion strains, locus YGR252W, strain gcn5, hits give low values 0.999 | S. cerevisiae deletion strains, locus YHR030C, strain SLT2, hits give low values 0.987 and 0.975 | S. cerevisiae deletion strains, locus YHR079C, strain IRE1 (second series), hits give low values 0.99 | S. cerevisiae deletion strains, locus YHR079C, strain IRE1, hits give low values 0.965 | S. cerevisiae deletion strains, locus YHR094C, strain hxt1, hits give low values 0.988 | S. cerevisiae deletion strains, locus YHR129C, strain ARP1, hits give low values 0.996 | S. cerevisiae deletion strains, locus YHR200W, strain rpn10, hits give low values 0.999 | S. cerevisiae deletion strains, locus YIL066C, strain RNR3, hits give low values 0.968 | S. cerevisiae deletion strains, locus YIL073C, strain SPO22, hits give low values 0.994 | S. cerevisiae deletion strains, locus YIL125W, strain kgd1, hits give low values 0.98 | S. cerevisiae deletion strains, locus YIR030C, strain dcg1, hits give low values 0.982 | S. cerevisiae deletion strains, locus YJL095W, strain BCK1, hits give low values 1.04 and 0.973 | S. cerevisiae deletion strains, locus YJL134W, strain LCB3, hits give low values 0.981 | S. cerevisiae deletion strains, locus YJL168C, strain set2, hits give low values 0.992 | S. cerevisiae deletion strains, locus YJL187C, strain SWE1 (second series), hits give low values 0.99 | S. cerevisiae deletion strains, locus YJR043C, strain POL32, hits give low values 1.01 | S. cerevisiae deletion strains, locus YJR066W, strain TOR1, hits give low values 0.972 | S. cerevisiae deletion strains, locus YJR075W, strain HOC1, hits give low values 0.998 | S. cerevisiae deletion strains, locus YKL009W, strain mrt4, hits give low values 0.943 | S. cerevisiae deletion strains, locus YKL068W, hits give low values 0.994 | S. cerevisiae deletion strains, locus YKL085W, strain MDH1 (second series), hits give low values 0.98 | S. cerevisiae deletion strains, locus YKL085W, strain MDH1, hits give low values 0.98 | S. cerevisiae deletion strains, locus YKL190W, strain CNB1, hits give low values 0.991 | S. cerevisiae deletion strains, locus YKR001C, strain vps1, hits give low values 0.993 | S. cerevisiae deletion strains, locus YLR039C, strain RIC1, hits give low values 0.969 | S. cerevisiae deletion strains, locus YLR058C, strain SHM2, hits give low values 0.965 | S. cerevisiae deletion strains, locus YLR102C, strain apc9, hits give low values 0.994 | S. cerevisiae deletion strains, locus YLR113W, strain HOG1, hits give low values 0.975 | S. cerevisiae deletion strains, locus YLR262C, strain YPT6, hits give low values 0.972 | S. cerevisiae deletion strains, locus YLR268W, strain sec22, hits give low values 1.05 | S. cerevisiae deletion strains, locus YLR330W, strain CHS5, hits give low values 0.982 | S. cerevisiae deletion strains, locus YLR342W, strain FKS1 (second series), hits give low values 0.998 | S. cerevisiae deletion strains, locus YLR371W, strain rom2, hits give low values 0.979 | S. cerevisiae deletion strains, locus YLR418C, strain cdc73, hits give low values 1 | S. cerevisiae deletion strains, locus YML016C, strain PPZ1, hits give low values 0.987 | S. cerevisiae deletion strains, locus YML032C, strain rad52, hits give low values 1.01 | S. cerevisiae deletion strains, locus YML124C, strain tub3, hits give low values 0.989 | S. cerevisiae deletion strains, locus YMR078C, strain ctf18, hits give low values 0.993 | S. cerevisiae deletion strains, locus YMR223W, strain ubp8, hits give low values 0.977 | S. cerevisiae deletion strains, locus YMR263W, strain SAP30, hits give low values 0.987 | S. cerevisiae deletion strains, locus YMR307W, strain GAS1, hits give low values 0.981 | S. cerevisiae deletion strains, locus YNL067W, strain RPL9B, hits give low values 1.01 | S. cerevisiae deletion strains, locus YNL128W, strain TEP1, hits give low values 0.969 | S. cerevisiae deletion strains, locus YNL153C, strain GIM3, hits give low values 0.994 | S. cerevisiae deletion strains, locus YNL183C, strain NPR1, hits give low values 0.903 | S. cerevisiae deletion strains, locus YNL233W, strain BNI4, hits give low values 0.999 | S. cerevisiae deletion strains, locus YNL250W, strain rad50, hits give low values 0.969 | S. cerevisiae deletion strains, locus YNL271C, strain bni1, hits give low values 1 | S. cerevisiae deletion strains, locus YNL298W, strain CLA4, hits give low values 0.992 | S. cerevisiae deletion strains, locus YNL307C, strain MCK1, hits give low values 0.993 | S. cerevisiae deletion strains, locus YNL322C, strain KRE1, hits give low values 0.989 | S. cerevisiae deletion strains, locus YNR052C, strain pop2, hits give low values 1.01 | S. cerevisiae deletion strains, locus YOL006C, strain TOP1, hits give low values 1.01 | S. cerevisiae deletion strains, locus YOL012C, strain htz1 0.939 | S. cerevisiae deletion strains, locus YOL147C, strain pex11, hits give low values 0.998 | S. cerevisiae deletion strains, locus YOR061W, strain CKA2, hits give low values 0.968 | S. cerevisiae deletion strains, locus YOR069W, strain VPS5, hits give low values 0.988 | S. cerevisiae deletion strains, locus YOR136W, strain idh2, hits give low values 0.986 | S. cerevisiae deletion strains, locus YOR144C, strain elg1, hits give low values 0.998 | S. cerevisiae deletion strains, locus YOR184W, strain ser1, hits give low values 0.981 | S. cerevisiae deletion strains, locus YOR231W, strain MKK1, hits give low values 0.957 | S. cerevisiae deletion strains, locus YOR316C, strain cot1, hits give low values 0.985 | S. cerevisiae deletion strains, locus YPL055C, strain LGE1, hits give low values 0.979 | S. cerevisiae deletion strains, locus YPL241C, strain CIN2, hits give low values 0.992 | S. cerevisiae deletion strains, locus YPL256C, strain CLN2, hits give low values 0.948 | S. cerevisiae deletion strains, locus YPR119W, strain clb2, hits give low values 0.989 | S. cerevisiae deletion strains, locus YPR141C, strain kar3, hits give low values 0.983 | S. cerevisiae deletion strains, locus YPR163C, strain tif3, hits give low values 1 | S. cerevisiae deletion strains, locus YPR167C, strain met16, hits give low values 0.992 | S. cerevisiae deletion strains, strain wtn01, hits give low values 0.996 | S. cerevisiae strains, strain wild type, hits give low values 0.978
